# Results reported in PubChem BioAssay (NCI).
# About 83,000 compounds went through this panel and 20% of them were active in at least one assay; those are over-represented in the sample as a whole.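 Each cell line was grown in a 96-well plate and treated with one concentration of compound for 48 hours. Values below 10 were considered active.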 Unmarked numbers belong to inactive results. Active and inactive are the calls of the source.
# Experiments:
# Assay in all cases: NCI-60 one-dose screen, 48 h (100 = growth as untreated, 0 = no growth, -100 = all killed)
# Conditions in all cases: 10 µM unless noted
# [1] = tested on: HCT-15 colon
# [2] = tested on: HT29 colon
# [3] = tested on: SNB-19 CNS
# [4] = tested on: U251 CNS
# [5] = tested on: PC-3 prostate
# [6] = tested on: SK-MEL-5 melanoma
# [7] = tested on: UACC-62 melanoma
# [8] = tested on: LOX IMVI melanoma
# [9] = tested on: SK-MEL-28 melanoma
Compound,growth [1],growth [2],growth [3],growth [4],growth [5],growth [6],growth [7],growth [8],growth [9]
CC(C)C(C(=O)NCCN1CCOCC1)N1C(=O)/C(=C/c2ccc(Br)cc2)SC1=S (stereo unspecified),99.9%,109%,92.5%,98%,90.1%,98.2%,87.8%,99%,96.9%
O=c1c2sc3ncccc3c2nnn1-c1ccccc1,96%,109%,93.6%,97.7%,98.7%,102%,105%,104%,109%
O=C(/C=C/c1c[nH]c2ccccc12)c1ccc(O)c(CN2CCN(c3ccc(F)cc3)CC2)c1,93.5%,99%,94.1%,93.7%,84.7%,100%,101%,96.1%,107%
COc1ccc(-c2cc3c(OC)c(OC)c(OC)cc3oc2=O)cc1,37.9%,12%,65.8%,40.6%,62.1%,14.4%,40.2%,46.8%,67.5%
CCN(CC)c1ccc2[nH]c3c(C(N)=O)cc(=O)c(=O)c=3oc2c1,1.73% (active),5.89% (active),17.6%,-4.95% (active),13.4%,-84.7% (active),-24.4% (active),3.27% (active),13.2%
CCCCCCCCN(CCCCCCCC)CCCCCCNc1cc(OC)cc2cccnc12,109%,28.1%,94.1%,84.9%,67.2%,103%,110%,32.3%,106%
CC(=O)Nc1ccc(/C=C/C(=O)c2ccccc2)cc1,91.9%,83.8%,77.7%,74.7%,66.8%,100%,96.6%,93%,103%
NC(=S)N/N=C(/CCN1CCCC1)CC(C1=C(O)C2=CCCCC2OC1=O)c1ccccc1 (stereo unspecified),75.6%,36.2%,109%,88%,85.6%,98.3%,97.4%,56%,99.6%
CC(=O)Oc1cccc(S(=O)(=O)n2cc(C(=O)C(=O)Nc3ccncc3)c3ccccc32)c1,80.1%,86.1%,92.9%,93.1%,81.4%,73.5%,70.8%,86.6%,104%
CC12CCCC(CC(=O)c3[nH]c4ccccc4c31)C2 (stereo unspecified),26.6%,13.2%,27.9%,24.9%,22.5%,6.25% (active),37.4%,36.2%,53%
CCNc1nc(S(=O)(=O)CC)nc2ccccc12,92.3%,95.5%,103%,101%,96.8%,90.8%,90.8%,101%,108%
COc1ccc(S(=O)(=O)NCCCNc2nccc(-n3ccc4cccnc43)n2)cc1,75.8%,108%,89.1%,92.5%,86.2%,99.1%,88.3%,90.8%,104%
Cc1csc(NC(c2ccccc2)c2c(C)nc3ccccn23)n1 (stereo unspecified),100%,98%,93.5%,94.7%,82.6%,99.6%,94.2%,96.5%,110%
N#Cc1c(-c2ccccc2)nc(SCC(=O)N2CCN(c3ccccc3)CC2)[nH]c1=O,107%,117%,99.9%,95.7%,95.6%,103%,106%,97%,116%
COc1cc([N+](=O)[O-])c2ncccc2c1O,4.36% (active),44.6%,6.29% (active),53.3%,78.9%,-59.4% (active),15.8%,66%,28.5%
COc1cccc(/C=C/C(=O)Nc2cc(OC)c3c(c2)OCO3)c1,101%,92.1%,96.7%,91.3%,97.8%,94.1%,92%,95.8%,114%
O=C(N/N=C/C=C\c1ccccc1)C(=O)N/N=C/C=C/c1ccccc1,108%,110%,120%,107%,109%,110%,114%,94%,115%
CC(C)(C)n1cc(-c2ccnc(NCCNS(=O)(=O)c3ccc(F)cc3)c2)c(-c2cccc(O)c2)n1,8.99% (active),15.8%,71.3%,48.4%,35.5%,19.4%,61.8%,31.2%,52.4%
O=C(Nc1cccc(-n2cc(-c3ccncc3)c(-c3ccc(Cl)c(O)c3)n2)c1)Nc1cccc(C(F)(F)F)c1,18.2%,77.8%,32.5%,15.8%,4.28% (active),-25.5% (active),10.4%,23.8%,29.4%
COc1ccc(N2CCN(Cc3cc(C(=O)/C=C/c4c[nH]c5ccccc45)ccc3O)CC2)cc1,98.7%,106%,100%,95%,88.3%,99.6%,101%,97.2%,110%
Nc1cccc(-c2nc3sccn3c2-c2ccnc(NCCCNS(=O)(=O)c3cccc4ccccc34)n2)c1,25.4%,20.6%,55.6%,49.3%,31.2%,4.1% (active),22.2%,9.92% (active),64.5%
O=C(O)COc1ccc(-c2cssc2=S)cc1,99.4%,87.5%,105%,98.2%,104%,100%,107%,96.6%,108%
CC(C)c1ccc2occ(C=C3C(=O)NC(=O)NC3=O)c(=O)c2c1,85.8%,94.7%,81%,74.3%,92%,97.3%,82.1%,87.4%,99.8%
Cc1ccc(S(=O)(=O)/C(=C\c2ccc(Cl)cc2)C(=O)c2ccccc2)cc1,100%,123%,95.7%,102%,96.4%,103%,101%,104%,100%
CC(C)(C)n1cc(-c2ccnc(NCCCNS(=O)(=O)c3cccc(F)c3)c2)c(-c2cccc(O)c2)n1,-7.15% (active),12.6%,75.7%,49.9%,32.9%,26.1%,64.5%,-71.1% (active),47.2%
Clc1cccc(-c2cc(-c3ccc4c(c3)OCCO4)[nH]n2)c1,18.7% [25 µM],7.83% [25 µM] (active),45.7% [25 µM],27.4% [25 µM],37.1% [25 µM],5.53% [25 µM] (active),45.4% [25 µM],30.2% [25 µM],56% [25 µM]
Cn1cc(-c2cnc3ccc(NC(=O)Nc4ccc(F)c(Br)c4)cc3n2)cn1,19.3%,40%,57.7%,44.9%,0.663% (active),-9.12% (active),-41.2% (active),4.06% (active),50.1%
Cc1ccc(-c2csc(NC(=O)CCCCl)n2)cc1,95.1%,93.9%,86.5%,95.4%,95.4%,93.9%,88.6%,98.3%,107%
NC1=C(/C(N)=N/O)C(c2ccccc2)c2ccc3ccccc3c2O1 (stereo unspecified),5.04% (active),6.2% (active),24.8%,19.6%,20.4%,-44.5% (active),19.8%,22.7%,49.8%
